CYP2C9 act – CYP2C9 (human) activation | P11712 | 96,000 compounds, 1.4% hits | recombinant CYP2C9, luciferin-H conversion, luminescence; hits give high values; factor 1 = untreated enzyme, 0 = blocked | activation factor at 5 µM;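 active means activation factor of 2 or more for CYP2C9 at a 5 µM dose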
CD11b adhes enh – enhancers of human CD11b/CD18 binding to fibrinogen; P05107+P11215; K562 CD11b/CD18 adhesion to fibrinogen, ATPlite luminescence; activation, % at 10 µM; 93,000 compounds, 0.07% hits; AID 1499;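 active means 10 µM primary screen giving 50% or more activity, confirmed by 40% or more on retest at that dose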
CYP2C19 inh – human CYP2C19 inhibition. P33261. CYP2C19 Supersomes, luciferin-H EGE luminescence, 30 min. inhibition, % at 5 µM. 96,000 compounds, 21% hits;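 active means CYP2C19 inhibition above a set limit at 5 µM in the primary screen, cut at about 50% in these data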
Target sequence (P33261 whole entry, looked up): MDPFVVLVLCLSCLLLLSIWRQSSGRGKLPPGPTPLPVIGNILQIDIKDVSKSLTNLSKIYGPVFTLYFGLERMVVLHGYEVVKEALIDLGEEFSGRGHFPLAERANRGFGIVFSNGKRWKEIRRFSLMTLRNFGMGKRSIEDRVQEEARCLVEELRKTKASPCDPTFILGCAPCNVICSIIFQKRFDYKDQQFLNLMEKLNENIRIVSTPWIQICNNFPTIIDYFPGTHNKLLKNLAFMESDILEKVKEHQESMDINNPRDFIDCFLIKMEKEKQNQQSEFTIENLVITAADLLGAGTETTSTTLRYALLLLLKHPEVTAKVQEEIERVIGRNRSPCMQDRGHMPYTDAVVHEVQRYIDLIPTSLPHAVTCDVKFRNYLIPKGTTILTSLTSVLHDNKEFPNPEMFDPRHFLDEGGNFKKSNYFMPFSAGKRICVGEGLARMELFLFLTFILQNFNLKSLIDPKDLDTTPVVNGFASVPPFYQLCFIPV
CYP2C19 act – activators of human cytochrome P450 2C19. P33261. recombinant CYP2C19, luciferin-H EGE luminescence; hits give high values; 0 = fully inhibited enzyme, 1 = untreated enzyme. activation factor at 5 µM. 96,000 tested, under 10 active. AID 1025;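 active means activation factor of at least 2 at 5 µM in the primary screen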
Mac1 fbg inh – blocks human CD11b/CD18 adhesion to fibrinogen. 93,000 compounds, 0.54% hits. K562 CD11b/CD18 adhesion to fibrinogen, ATPlite luminescence; Mn2+ added to activate the integrin. P05107+P11215. inhibition, % at 10 µM;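 active means primary inhibition of 50% or more at 10 µM, then 40% or more on retest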
CYP2C9 inhib – inhibitors of human CYP2C9 | inhibition, % at 5 µM | 96,000 compounds, 20% hits | CYP2C9 Supersomes, luciferin-H conversion, luminescence | P11712;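 active means blocking of liver enzyme CYP2C9 beyond about 50% at 5 µM, limit read from the data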
Of the large screens only hits and unclear results are named; the others gave an inactive call. In the library only some 28% were active in any assay of this set; here they are far more common.

COC(=O)C1=C(N)OC2=C(C(=O)CCC2)C1c1cccs1 (configuration not stated)	none
CN(C)S(=O)(=O)Nc1ccccc1C(N)=O	none
Cc1cccc(N(C)S(=O)(=O)c2ccc3[nH]c(=O)c(=O)[nH]c3c2)c1	none (no result: CD11b adhes enh, Mac1 fbg inh)
Cn1cc(C(=O)N/N=C/c2cccs2)c2ccccc21	none (no result: CYP2C9 act, CYP2C19 inh, CYP2C19 act, CYP2C9 inhib)
COCCN1C(=O)C(=O)/C(=C(/O)c2ccc(S(=O)(=O)N3CCOCC3)cc2)C1c1ccc(C(C)C)cc1 (configuration not stated)	none
Cc1nn(Cc2cccc(C(=O)Nc3ccn(Cc4c(F)c(F)cc(F)c4F)n3)c2)c(C)c1[N+](=O)[O-]	CYP2C19 inh 85.8, CYP2C9 inhib 93.1
Cc1nnc(NC(=O)CSc2ncnc3scc(-c4ccccc4)c23)s1	none (no result: CD11b adhes enh, Mac1 fbg inh)
O=C(O)CNC(=O)C1COc2ccccc2O1 (configuration not stated)	none
CC(C)(C)C(=O)Nc1ncc(C(F)(F)F)cc1Cl	none
CCOC(=O)c1ccc(N2C(=O)CC(NC3CCN(C(=O)c4ccc(F)cc4)CC3)C2=O)cc1 (configuration not stated)	none
CCOC(=O)C1=C(c2ccccc2)Nc2c(c(=O)n(C)c(=O)n2C)C1c1ccc(O)c(OC)c1 (configuration not stated)	CYP2C9 inhib 52.5
COc1ccc(CSc2nnnn2-c2ccccc2)cc1	CYP2C19 inh 96, CYP2C9 inhib 89
CCOC(=O)c1cnc(SCc2cccc(C)c2)nc1N	none
O=C(Nc1ccc(S(=O)(=O)NC2CCCC2)cc1)c1cnccn1	CYP2C9 inhib 95
CCOc1ccc(NC(=O)c2ccncc2)cc1	CYP2C19 inh 73, CYP2C9 inhib 73
Cn1cccc1CNCc1ccccc1Cl	none
CS(=O)(=O)N(CC(=O)N1CCN(Cc2ccccc2)CC1)Cc1ccccc1	none
O=C(Cc1nc(-c2ccc([N+](=O)[O-])cc2)cs1)Nc1ccccc1	CYP2C9 inhib 62.5 (no result: CD11b adhes enh, Mac1 fbg inh)
O=C(N/N=C/C1CC=CCC1)c1ccc(Cl)cc1O (configuration not stated)	none (no result: CYP2C9 act, CYP2C19 inh, CYP2C19 act, CYP2C9 inhib)
O=C(NCC1CCCO1)c1ccc2c(c1)C(=O)N(C1CCCCC1)C2=O (configuration not stated)	CYP2C9 inhib 60.6
Cc1sc2ncn(CC(=O)NCCCC(=O)N3CCN(c4ncccn4)CC3)c(=O)c2c1C	none
COc1ccc2oc3cc(C)[n+]([O-])c(-c4ccc(Br)cc4)c3c2c1	none (no result: CYP2C9 act, CYP2C19 inh, CYP2C19 act, CYP2C9 inhib)
c1ccc(C(c2ccccc2)N2CCN(c3nc4ccccc4n4cnnc34)CC2)cc1	none
Cc1nc2c(-c3ccc(F)cc3)c(C)nn2c(C)c1CCC(=O)N1CCC(Cc2ccccc2)CC1	CYP2C9 inhib 51
Cc1cccc(S(=O)(=O)NCCC(=O)OC(C)C(=O)NC(=O)NC2CCCCC2)c1 (configuration not stated)	CYP2C9 inhib 56
Cc1ccc(C)c(N2CCN(C(=O)c3ccc(Cn4c(=O)[nH]c5ccccc5c4=O)cc3)CC2)c1	CYP2C19 inh 70.3, CYP2C9 inhib 74.9
O=C(NCCCN1CCCC1=O)c1cc(=O)c2ccccc2o1	none
O=C(O)c1cc(-c2ccccc2Cl)n[nH]1	none
COCCNC(=O)CN(C(=O)Cn1nnc2ccccc21)c1ccc(F)c(Cl)c1	CYP2C19 inh 56.2
CCOC(=O)CNc1c(N2CCN(c3ccccn3)CC2)c(=O)c1=O	none
O=C1C2ON(c3ccccc3)C(c3ccncc3)C2C(=O)N1c1ccccc1 (configuration not stated)	CYP2C19 inh 100, CYP2C9 inhib 86
COc1ccc(C2C(C#N)=C(N)Oc3n[nH]c(C)c32)cc1CSc1ccccn1 (configuration not stated)	none
CC(Sc1nc2ccccc2[nH]1)C(=O)Nc1ccc2c(c1)OCCO2 (configuration not stated)	CYP2C9 inhib 64 (no result: CD11b adhes enh, Mac1 fbg inh)
Cc1cc(Nc2ccccc2)c2c([N+](=O)[O-])c(C)cc(C)c2n1	CYP2C19 inh 78.1, CYP2C9 inhib 81.4
CN(C)c1oc(COc2ccccc2F)nc1C#N	CYP2C19 inh 92
CCOP(=O)(OCC)C(NCc1ccccc1)c1ccc(Br)cc1 (configuration not stated)	CYP2C19 inh 54.2
Cc1nc2c(-c3ccc(F)cc3)c(C)nn2c(C)c1CCC(=O)N1CCN(c2ccc(F)cc2)CC1	CYP2C19 inh 62, CYP2C9 inhib 67
Cc1ccc(CNC(=O)c2c(C)cc(=O)oc2C)cc1	CYP2C9 inhib 51
CC(=O)N(CCc1ccccc1C)Cc1cc2cc3c(cc2[nH]c1=O)OCO3	CYP2C19 inh 75, CYP2C9 inhib 54
CC(CC(=O)Nc1cc([N+](=O)[O-])ccc1Cl)c1ccccc1 (configuration not stated)	CYP2C19 inh 51
O=C(CCCNS(=O)(=O)c1cccc2nsnc12)NC1CCCCC1	none
CC(=O)Nc1c(C)ccc2nsnc12	none
Brc1ccccc1-c1nnc2sc(Cc3ccccc3)nn12	CYP2C19 inh 95, CYP2C9 inhib 62
CCCCCOC(=O)Cn1c(=O)oc2ccccc21	CYP2C19 inh 89
COc1ccc(S(=O)(=O)Cc2ccc(C(=O)NCc3ccc(F)cc3)o2)cc1	CYP2C9 inhib 64
CCOc1ccc(OCCOCCn2ccnc2)cc1	CYP2C19 inh 98
CN1CCN(C(=O)c2ccc(N(Cc3ccc(Cl)cc3)S(C)(=O)=O)cc2)CC1	none
CCOC(=O)N1CCC2(CC1)C(C(=O)C13CC4CC(CC(C4)C1)C3)C2(C#N)C#N (configuration not stated)	CYP2C19 inh 67, CYP2C9 inhib 52
CCC1(C)Cc2c(sc3nc(SCC(=O)O)[nH]c(=O)c23)CO1 (configuration not stated)	none
CCCCn1c(NCc2ccccc2O)nc2ccccc21	none
COc1cccc(NC(=O)N2CCCC(C(=O)Nc3ccccc3OC)C2)c1 (configuration not stated)	none
CCCC(C(=O)NC1CCCC1)N(Cc1ccc2c(c1)OCO2)C(=O)c1snc(C(N)=O)c1N (configuration not stated)	CYP2C19 inh 97, CYP2C9 inhib 83
O=C(COc1ncnc2sccc12)N1CCc2ccccc2C1	CYP2C19 inh 59.1
O=C(Cn1c(=O)oc2cc(S(=O)(=O)N3CCCC3)ccc21)NCc1ccccn1	none
CC(NC(=O)Nc1ccc(Cl)cc1)C(c1cccs1)N1CCOCC1 (configuration not stated)	CYP2C19 inh 68.1
CC(/C=C(\NC(=O)c1ccccc1)C(=O)N=Nc1c(O)[nH]c2ccc(C)cc12)=C\c1ccccc1	CYP2C9 inhib 53
CCCOc1ccc(N2C(=O)CC(NCCc3ccc(S(N)(=O)=O)cc3)C2=O)cc1 (configuration not stated)	none
Cc1[nH]c2ccccc2c1C(=O)CN1CCSCC1	CYP2C19 inh 77
CS(=O)(=O)N(CC(=O)N1CCN(Cc2ccc3c(c2)OCO3)CC1)Cc1ccc(Cl)cc1	CYP2C9 inhib 62
COc1ccc(N2CCN(C(=O)c3ccc(CS(=O)(=O)c4ccc(OC)cc4)o3)CC2)cc1	CYP2C9 inhib 77.7
COc1ccc(CC(CC(=O)O)C(=O)Nc2ccc(OC)cc2)cc1 (configuration not stated)	none
Cc1ccccc1OCC(=O)NCC1CCCO1 (configuration not stated)	none
COc1cccc(-n2c(Cc3cc(=O)[nH]c(=O)[nH]3)nnc2SCC(=O)N2CCC(C)CC2)c1	none
CC(C)C(=O)N(Cc1cc2ccccc2[nH]c1=O)C(C)(C)C	none
CCOC(=O)c1c(NC(=O)C(F)(OC)C(F)(F)F)sc(C(=O)N2CCCCC2)c1C (configuration not stated)	CYP2C9 inhib 76

Screening results (PubChem BioAssay)
